Results filed as inconclusive are left out. Calls of active or inactive are those of the source. Unless noted, the call rests on the fitted dose curve; in most records, active means well fitted curve in the direction sought with a large enough effect; inconclusive means small, poorly fitted or top-dose-only effect, or another doubt; inactive means no such curve, though single readings can be large; an effect the other way counts as inactive or inconclusive.
Legend:
[1] = AP1 Signaling Pathway (AID 357; active means well fitted curve in either direction with a large enough effect, not every such curve was filed as active;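 further: ME-180 reporter cells stimulated with EGF at its EC50 level; on the % scale 0 is the no-effect control and ±100 the full control effect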); conditions: ME-180 AP-1-bla reporter, EGF-induced, beta-lactamase ratio, 5 h; at 7.69 µM (top of the series) unless noted
In short: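 First, ME-180 AP-1-bla cells were cultured overnight at 37 °C in low-serum Opti-MEM. Next, titrated compounds with EC50 EGF were incubated 5 hours. Finally, CCF4 was added for 2.5 hours and the 460/530 nm ratio recorded.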

[2] = molecular target: Cytochrome P450 1A2 (Homo sapiens) (UniProt P05177); assay: p450-cyp1a2 (AID 410; calls by dose curve;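 further: -100% = full effect of reference inhibitor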)
Sequence of Cytochrome P450 1A2 (Homo sapiens) (P05177 whole entry, looked up): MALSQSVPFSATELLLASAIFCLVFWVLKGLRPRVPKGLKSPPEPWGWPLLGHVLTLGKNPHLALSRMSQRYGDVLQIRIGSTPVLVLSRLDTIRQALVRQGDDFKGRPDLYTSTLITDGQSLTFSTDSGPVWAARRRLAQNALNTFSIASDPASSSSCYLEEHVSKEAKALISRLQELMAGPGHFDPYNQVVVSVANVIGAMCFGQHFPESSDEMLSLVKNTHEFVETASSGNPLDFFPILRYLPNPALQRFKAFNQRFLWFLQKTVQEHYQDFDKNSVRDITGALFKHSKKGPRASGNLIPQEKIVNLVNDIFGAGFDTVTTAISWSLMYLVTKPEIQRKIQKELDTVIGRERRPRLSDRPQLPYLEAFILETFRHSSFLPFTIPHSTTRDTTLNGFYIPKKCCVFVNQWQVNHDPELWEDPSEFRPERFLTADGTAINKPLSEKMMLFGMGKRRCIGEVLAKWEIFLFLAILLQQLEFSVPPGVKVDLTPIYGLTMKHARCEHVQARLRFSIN
In short: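 20nM CYP1A2 with 100uM Luciferin-ME (at Km) in 100mM KPO4; compound preincubated 10 min, NADPH regeneration added, 60 min at room temperature. Luciferin quantified by luminescence after detection reagent; normalized to 57 uM furafylline.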

[3] = NFAT Signaling Pathway (AID 444; active means well fitted curve in either direction with a large enough effect, not every such curve was filed as active;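 further: carbachol stimulus at about its EC50 of 1 µM final; on the % scale 0 is the no-effect control and ±100 the full control effect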); conditions: Jurkat NFAT-bla M1, carbachol, beta-lactamase ratio, 5 h; at 7.69 µM (top of the series) unless noted
In short: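 Jurkat cells carrying an NFAT-driven β-lactamase reporter and co-transfected muscarinic M1 receptor were treated with compound plus carbachol (1 uM final, an EC50 level) for 5 h at 37 °C. CCF4 loading followed for 1 h at RT; 460/530 nm ratio gave %activity.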

[4] = Stat Signaling Pathway (AID 446; active means well fitted curve in either direction with a large enough effect, not every such curve was filed as active;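 further: ME-180 cervical cancer cells given 40 pM IL-6 alongside compound; SIE-controlled beta-lactamase reporter measured as 460/530 nm FRET emission ratio; on the % scale 0 is the no-effect control and ±100 the full control effect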); conditions: ME-180 SIE beta-lactamase reporter, IL-6 stimulated, 5 h; at 7.69 µM (top of the series) unless noted
In short: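 Reporter line: ME-180 cervical carcinoma, SIE-beta-lactamase. Treatment: compound with 40 pM IL-6, 5 hrs, 37 C, in low-serum OPTI-MEM with 10 mM HEPES pH 7.3. Detection: 460/530 nm fluorescence.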

[5] = molecular target: Glucocorticoid receptor (Homo sapiens) (UniProt P04150); assay: GR-GFP Redistribution (AID 450;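 active means compounds whose dose series gives a full or clear partial fitted curve of increased nuclear translocation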; further: potency means the concentration at half of the fitted maximal effect); conditions: U2OS GR-GFP nuclear translocation, laser cytometry, 2 h
Sequence of Glucocorticoid receptor (Homo sapiens) (P04150 whole entry, looked up, the tested form may be a part): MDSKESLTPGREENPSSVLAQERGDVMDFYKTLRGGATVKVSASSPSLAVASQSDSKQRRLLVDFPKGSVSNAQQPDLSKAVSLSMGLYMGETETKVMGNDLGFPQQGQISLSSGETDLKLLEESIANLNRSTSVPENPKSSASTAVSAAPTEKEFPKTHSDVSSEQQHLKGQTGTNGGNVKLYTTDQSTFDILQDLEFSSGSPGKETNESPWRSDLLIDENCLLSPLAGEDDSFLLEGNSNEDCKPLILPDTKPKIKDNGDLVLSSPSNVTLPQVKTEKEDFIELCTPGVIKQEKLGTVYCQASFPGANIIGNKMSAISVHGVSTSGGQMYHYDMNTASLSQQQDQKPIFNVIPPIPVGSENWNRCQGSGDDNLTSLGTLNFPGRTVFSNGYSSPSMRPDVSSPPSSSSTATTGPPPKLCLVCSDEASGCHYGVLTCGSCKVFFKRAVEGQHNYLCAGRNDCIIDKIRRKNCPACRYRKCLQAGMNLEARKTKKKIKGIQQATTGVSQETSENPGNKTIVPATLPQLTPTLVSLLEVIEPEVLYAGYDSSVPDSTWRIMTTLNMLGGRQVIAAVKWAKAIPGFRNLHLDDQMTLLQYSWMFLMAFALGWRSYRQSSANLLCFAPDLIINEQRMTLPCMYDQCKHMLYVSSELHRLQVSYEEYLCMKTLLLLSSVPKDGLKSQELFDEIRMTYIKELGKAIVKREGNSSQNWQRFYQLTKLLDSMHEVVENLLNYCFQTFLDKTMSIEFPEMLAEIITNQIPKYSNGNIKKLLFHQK

[6] = molecular target: Glucocorticoid receptor (Homo sapiens) (UniProt P04150); assay: GR-EFC Redistribution (AID 451; calls by dose curve; further: potency means the concentration at half of the fitted maximal effect); conditions: CHO-K1 GR-EFC translocation, beta-gal luminescence, 2 h
In short: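 CHO-K1 cells stably expressing nuclear-localized β-gal enzyme acceptor and GR fused C-terminally to the enzyme donor fragment; ligand-driven nuclear translocation restores β-gal by complementation. Compounds titrated up to 46 uM final, 2 h at 37 °C; luminescence read.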

[7] = molecular target: Mitogen-activated protein kinase 10 (Mus musculus) (UniProt Q61831); assay: JNK3 AlphaScreen Assay (AID 530; active means well fitted curve in either direction with a large enough effect, not every such curve was filed as active;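 further: kinase came from lysate of stimulated human HepG2 cells; signal reports phosphorylation of biotinylated GST-cJun 1-79 at Ser73 with 10 µM ATP; on the % scale 0 is the no-effect control and ±100 the full control effect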)
In short: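 Inhibitors reduce antibody binding to phosphorylated biotin-cJun, lowering AlphaScreen luminescence. Lysates from HepG2 cells pre-activated by IL-1beta plus TNF-alpha supplied JNK3; compounds were titrated.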

[8] = molecular target: 3',5'-cyclic-AMP phosphodiesterase 4B (Homo sapiens) (UniProt Q07343); assay: qHTS Assay for Inhibitors of PDE-IV (AID 607; active means well fitted activation curve with a large enough effect in the main read-out, with a control signal flat, not every such curve was filed as active; further: % of control where 0% means no effect)
Sequence of 3',5'-cyclic-AMP phosphodiesterase 4B (Homo sapiens) (Q07343 whole entry, looked up): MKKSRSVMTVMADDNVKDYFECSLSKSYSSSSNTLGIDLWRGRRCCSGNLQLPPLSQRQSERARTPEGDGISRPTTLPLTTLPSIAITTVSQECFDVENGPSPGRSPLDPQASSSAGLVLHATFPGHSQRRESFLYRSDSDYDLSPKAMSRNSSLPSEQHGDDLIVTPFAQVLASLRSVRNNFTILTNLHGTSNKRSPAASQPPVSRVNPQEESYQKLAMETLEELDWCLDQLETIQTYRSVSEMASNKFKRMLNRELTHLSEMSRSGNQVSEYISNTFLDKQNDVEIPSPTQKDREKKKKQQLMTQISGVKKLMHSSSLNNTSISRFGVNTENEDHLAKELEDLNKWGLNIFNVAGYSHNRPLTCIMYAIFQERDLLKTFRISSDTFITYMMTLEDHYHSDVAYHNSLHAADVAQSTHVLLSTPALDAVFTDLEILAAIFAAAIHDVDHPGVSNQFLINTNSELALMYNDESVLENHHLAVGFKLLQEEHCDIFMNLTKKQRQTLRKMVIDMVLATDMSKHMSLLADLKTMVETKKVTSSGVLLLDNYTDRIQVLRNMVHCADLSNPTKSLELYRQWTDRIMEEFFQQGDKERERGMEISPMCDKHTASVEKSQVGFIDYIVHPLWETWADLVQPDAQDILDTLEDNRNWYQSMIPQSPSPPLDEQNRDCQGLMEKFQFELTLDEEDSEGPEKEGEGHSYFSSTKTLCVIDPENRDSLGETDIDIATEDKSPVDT
In short: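 Cell-based read-out of cAMP via a modified cyclic nucleotide-gated channel and membrane potential dye (535/590 nm) in HEK293 cells expressing PDE4 endogenously. Compounds tested up to 22.9 uM final; 100 uM RO 20-1724 reference.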

[9] = molecular target: Guanine nucleotide-binding protein G(i) subunit alpha-1 (Homo sapiens) (UniProt P63096); assay: qHTS Assay for Inhibitors of RGS12 GoLoco Motif Activity (Green Fluorophore) (AID 879);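 further: 0% = labeled peptide with Gαi1 and full inhibition = labeled peptide alone without protein; negative values mean loss of peptide binding seen as reduced polarization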
Sequence of Guanine nucleotide-binding protein G(i) subunit alpha-1 (Homo sapiens) (P63096 whole entry, looked up): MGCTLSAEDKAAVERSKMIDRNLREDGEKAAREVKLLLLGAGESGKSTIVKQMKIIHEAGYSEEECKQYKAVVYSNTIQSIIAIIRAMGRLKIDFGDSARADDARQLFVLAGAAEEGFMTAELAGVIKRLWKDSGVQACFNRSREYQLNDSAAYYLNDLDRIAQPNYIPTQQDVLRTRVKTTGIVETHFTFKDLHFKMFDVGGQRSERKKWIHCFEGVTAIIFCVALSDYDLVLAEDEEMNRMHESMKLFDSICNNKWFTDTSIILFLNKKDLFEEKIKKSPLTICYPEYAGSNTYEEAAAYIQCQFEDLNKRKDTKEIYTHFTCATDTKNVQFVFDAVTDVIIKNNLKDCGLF
In short: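 Fluorescence polarization assay: 50 nM Gαi1 with 10 nM FITC-labeled RGS12 GoLoco peptide in 10 mM Tris pH 7.5, 150 mM NaCl, 0.1 mM GDP, 0.05% NP40, 10 min at room temperature with compound.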

[10] = molecular target: Cytochrome P450 3A4 (Homo sapiens) (UniProt P08684); assay: qHTS Assay for Activators of Cytochrome P450 3A4 (AID 885); further: nearly all actives have a fitted effect of over 65% in size
In short: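 Signal was normalized against complete inhibition by 57 uM ketoconazole. The reaction used 20nM CYP3A4 with 25uM Luciferin-PPXE, 10-min compound preincubation and a 60-min NADPH-supported step at RT.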

[11] = molecular target: Cytochrome P450 2D6 (Homo sapiens) (UniProt P10635); assay: qHTS Assay for Inhibitors and Substrates of Cytochrome P450 2D6 (AID 891);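 further: luciferin methyl ether substrate demethylated by CYP2D6 with NADPH regeneration; on the % scale 0 is the no-effect control and ±100 the full control effect; nearly all actives have a fitted effect of over 60% in size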
In short: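 Human CYP2D6 (5 nM) with 30 uM Luciferin-ME EGE (at Km) in 100 mM KPO4, compound preincubated 10 min, then NADPH regeneration system for 60 min at room temperature. Luciferin read by luminescence; normalized to 1.43 uM quinidine.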

[12] = molecular target: Cytochrome P450 2C19 (Homo sapiens) (UniProt P33261); assay: qHTS Assay for Inhibitors and Substrates of Cytochrome P450 2C19 (AID 899); further: on the % scale 0 is the no-effect control and ±100 the full control effect; nearly all actives have a fitted effect of over 60% in size
In short: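 In 50mM KPO4, the reaction held 5nM enzyme and KM-level (10uM) Luciferin-H EGE; it ran 60 min at 37C after NADPH regeneration and a 10 min compound preincubation. Luminescence values were scaled to 57uM ketoconazole as complete inhibition.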

[13] = qHTS Assay for Identification of Small Molecule Agonists for Thrombopoietin (TPO) Signaling Pathway (AID 917); further: on the % scale 0 is the no-effect control and ±100 the full control effect
In short: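 Murine Ba/F3 cells stably expressing human TPO receptor and a Glycoprotein IIb promoter–luciferase reporter were IL-3-starved overnight, then treated with compounds plus TPO (26 pM final, its EC50) for 24 hrs at 37 C; luminescence was read.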

[14] = molecular target: Muscarinic acetylcholine receptor M1 (Rattus norvegicus) (UniProt P08482); assay: qHTS Assay for Antagonists of Acetylcholine Muscarinic M1 Receptor: Measurement of IP-One Response (AID 944); further: nearly all actives have a fitted effect of over 75% in size
Sequence of Muscarinic acetylcholine receptor M1 (Rattus norvegicus) (P08482 whole entry, looked up): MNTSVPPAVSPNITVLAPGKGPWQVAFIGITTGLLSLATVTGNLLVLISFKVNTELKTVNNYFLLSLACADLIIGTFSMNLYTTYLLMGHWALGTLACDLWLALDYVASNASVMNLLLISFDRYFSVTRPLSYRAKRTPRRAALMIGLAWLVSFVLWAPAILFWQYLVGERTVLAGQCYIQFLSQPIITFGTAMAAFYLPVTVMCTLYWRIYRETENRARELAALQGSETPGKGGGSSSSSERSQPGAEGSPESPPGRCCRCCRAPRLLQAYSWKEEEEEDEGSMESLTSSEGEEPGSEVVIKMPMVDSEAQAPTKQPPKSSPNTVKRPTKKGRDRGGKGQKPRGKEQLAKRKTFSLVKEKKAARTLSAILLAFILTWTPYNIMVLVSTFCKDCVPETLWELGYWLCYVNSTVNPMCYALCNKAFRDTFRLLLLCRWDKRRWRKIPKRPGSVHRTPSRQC
In short: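 CHO cells stably expressing rat M1, pretreated 10 min with compound, then stimulated 30 min with carbachol at EC80 (200 nM) in LiCl-containing buffer pH 7.4; IP1 accumulation read by HTRF competition (665/620 nm).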

[15] = molecular target: Pyruvate kinase (Leishmania mexicana) (UniProt Q27686); assay: qHTS Validation Assay for Inhibitors of Leishmania Mexicana Pyruvate Kinase (AID 945);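 further: 0% = DMSO only neutral control wells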
Sequence of Pyruvate kinase (Leishmania mexicana) (Q27686 2-499 E452W): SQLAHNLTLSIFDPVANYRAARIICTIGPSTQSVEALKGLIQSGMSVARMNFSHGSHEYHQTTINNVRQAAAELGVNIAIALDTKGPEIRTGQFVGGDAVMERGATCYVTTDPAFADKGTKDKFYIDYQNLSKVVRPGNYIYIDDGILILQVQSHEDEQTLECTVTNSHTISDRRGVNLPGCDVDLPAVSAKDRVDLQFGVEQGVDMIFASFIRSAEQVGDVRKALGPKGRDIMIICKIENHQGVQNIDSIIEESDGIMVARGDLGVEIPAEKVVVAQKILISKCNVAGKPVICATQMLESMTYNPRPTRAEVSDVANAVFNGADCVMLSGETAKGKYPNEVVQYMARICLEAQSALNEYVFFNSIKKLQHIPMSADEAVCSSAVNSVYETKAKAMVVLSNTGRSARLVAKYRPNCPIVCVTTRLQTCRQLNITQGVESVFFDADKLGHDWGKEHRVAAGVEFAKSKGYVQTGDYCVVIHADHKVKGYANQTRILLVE
In short: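 qHTS eight-point titrations against 0.2 nM LmPYK (E451W) in imidazole buffer pH 7.2 with 0.5 mM PEP, 0.1 mM ADP; 1 h, room temperature. Readout: PKLight luminescence, normalized to neutral DMSO wells.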

[16] = molecular target: Pyruvate kinase PKM (Homo sapiens) (UniProt P14618); assay: qHTS Assay for Activators of Human Muscle Pyruvate Kinase (AID 954; active means well fitted curve in the direction sought with a large enough effect, not every such curve was filed as active;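 further: 0% = uninhibited enzyme and -100% = no enzyme or full thiadiazolimine inhibition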)
Sequence of Pyruvate kinase PKM (Homo sapiens) (P14618 whole entry, looked up): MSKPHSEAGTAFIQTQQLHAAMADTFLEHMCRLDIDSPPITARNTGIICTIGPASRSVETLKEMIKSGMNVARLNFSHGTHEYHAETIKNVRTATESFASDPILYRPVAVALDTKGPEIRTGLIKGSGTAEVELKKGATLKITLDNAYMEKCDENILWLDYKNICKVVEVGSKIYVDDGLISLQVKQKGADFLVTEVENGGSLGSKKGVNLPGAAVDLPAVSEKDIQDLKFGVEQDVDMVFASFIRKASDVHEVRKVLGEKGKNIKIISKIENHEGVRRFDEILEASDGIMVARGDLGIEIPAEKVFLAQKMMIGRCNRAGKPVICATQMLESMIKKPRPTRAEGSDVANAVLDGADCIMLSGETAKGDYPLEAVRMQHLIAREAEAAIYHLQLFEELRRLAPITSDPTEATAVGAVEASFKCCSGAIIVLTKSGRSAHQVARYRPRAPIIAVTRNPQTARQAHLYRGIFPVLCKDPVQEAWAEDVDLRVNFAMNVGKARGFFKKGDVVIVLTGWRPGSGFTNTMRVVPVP
In short: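 Human PKM2 activity is measured as ATP generation, detected by luciferase-coupled luminescence. The enzyme (0.1 nM) acts on 0.5 mM PEP and 0.1 mM ADP for 1 h at ambient temperature; data are normalized to uninhibited and full-inhibition wells.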

[17] = molecular target: Alpha-galactosidase A (Homo sapiens) (UniProt P06280); assay: Counterscreen for Glucocerebrosidase Inhibitors: qHTS Assay for Human alpha-Galactosidase at pH 4.5 (AID 992); further: 0% is about no effect
Sequence of Alpha-galactosidase A (Homo sapiens) (P06280 whole entry, looked up): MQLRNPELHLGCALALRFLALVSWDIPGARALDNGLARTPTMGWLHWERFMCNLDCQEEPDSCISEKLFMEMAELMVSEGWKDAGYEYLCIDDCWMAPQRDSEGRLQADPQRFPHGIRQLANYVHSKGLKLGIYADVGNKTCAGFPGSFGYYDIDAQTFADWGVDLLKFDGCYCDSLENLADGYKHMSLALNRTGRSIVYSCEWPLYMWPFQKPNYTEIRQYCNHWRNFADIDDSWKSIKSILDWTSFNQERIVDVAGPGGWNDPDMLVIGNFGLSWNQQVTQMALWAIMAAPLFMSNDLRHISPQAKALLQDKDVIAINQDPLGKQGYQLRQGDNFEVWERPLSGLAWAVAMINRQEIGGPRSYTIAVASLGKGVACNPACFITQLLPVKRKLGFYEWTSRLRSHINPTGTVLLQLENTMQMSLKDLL
In short: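 Quantitative HTS: compounds tested from 0.7 nM up to 77 uM against 2 nM enzyme with 80 uM 4-MU alpha-D-galactopyranoside. The 20 min room-temperature reaction is stopped with 1M NaOH/1M glycine, pH 10.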

[18] = molecular target: alpha-glucosidase (Oryza sativa, rice) (UniProt Q653V4); assay: Counterscreen for Glucocerebrosidase Inhibitors: qHTS Assay for Rice alpha-Glucosidase at pH 5.0 (AID 997);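 further: 0% = full activity with enzyme and -100% = basal without enzyme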
In short: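 Rice alpha-glucosidase (4 nM final) with 400 uM 4-methylumbelliferyl-alpha-D-glucopyranoside in citrate buffer pH 5.0, 20 min at room temperature, stopped at pH 10; fluorescence 365/440 nm, compounds 0.7 nM–77 uM, AC50 from Hill fits.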

[19] = molecular target: Cytochrome P450 2C9 (Homo sapiens) (UniProt P11712); assay: qHTS Assay for Inhibitors and Substrates of Cytochrome P450 2C9 (AID 883); further: on the % scale 0 is the no-effect control and ±100 the full control effect; nearly all actives have a fitted effect of over 60% in size
Sequence of Cytochrome P450 2C9 (Homo sapiens) (P11712 whole entry, looked up): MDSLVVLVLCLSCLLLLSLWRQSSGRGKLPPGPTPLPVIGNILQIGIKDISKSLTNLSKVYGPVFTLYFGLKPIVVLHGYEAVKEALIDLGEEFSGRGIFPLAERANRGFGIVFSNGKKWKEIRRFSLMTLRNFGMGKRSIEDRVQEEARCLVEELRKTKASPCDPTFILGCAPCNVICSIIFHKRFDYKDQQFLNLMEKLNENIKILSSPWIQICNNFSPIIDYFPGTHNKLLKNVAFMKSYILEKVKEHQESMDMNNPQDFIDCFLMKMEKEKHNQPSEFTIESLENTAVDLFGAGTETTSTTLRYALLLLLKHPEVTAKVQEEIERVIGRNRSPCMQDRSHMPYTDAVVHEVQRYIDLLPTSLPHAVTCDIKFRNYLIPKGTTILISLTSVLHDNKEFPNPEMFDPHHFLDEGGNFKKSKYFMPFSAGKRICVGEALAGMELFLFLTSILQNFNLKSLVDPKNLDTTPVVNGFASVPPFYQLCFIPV
In short: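 CYP2C9 deoxyluciferin hydroxylation, 37C, 60 min with NADPH regeneration; 10nM enzyme, 100uM Luciferin-H (KM). Glo detection reagent stopped reaction; luminescence normalized to sulphaphenazole (57uM) full inhibition.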

[20] = qHTS Assay for Identification of Small Molecule Antagonists for NFkB Signaling Pathway (AID 895; active means well fitted inhibition curve with a large enough effect in the signal ratio, with a control signal flat, not every such curve was filed as active; the % refers to the signal ratio; further: on the % scale 0 is the no-effect control and ±100 the full control effect)
In short: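 NFkB-bla ME-180 cervical carcinoma cells with beta-lactamase reporter under NFkB response element; compounds added, then TNF alpha at 10 pM final (EC50), 5 h at 37 C. LiveBLAzer substrate 2 h, room temperature; emission 460/530 nm at 405 nm excitation.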

CC1=C(C(=O)O)N2C(=O)[C@@H](NC(=O)[C@@H](N)C3=CCC=CC3)[C@@H]2SC1
inactive: activity change, negative = inhibition [1] 0.806% [at 38 µM] | Potency [2] | activity change, negative = inhibition [3] 1.78% [at 38 µM] | activity, negative = inhibition [4] -5.32% [at 38 µM] | Potency [5] > 46 µM | Potency [6] > 46 µM | Potency [7] | Potency [8] | outcome [9] | Potency [10] | Potency [11] | Potency [12] | outcome [13] | Potency [14] | outcome [15] | outcome [16] | outcome [17] | Potency [18]

NC(N)=N[C@H](CCC(=O)O)C(=O)O
inactive: activity change, negative = inhibition [1] -11% [at 38 µM] | Potency [2] | activity change, negative = inhibition [3] -4.2% [at 38 µM] | activity, negative = inhibition [4] 0.861% [at 38 µM] | Potency [5] > 46 µM | Potency [6] > 46 µM | Potency [7] | Potency [8] | outcome [9] | Potency [10] | Potency [14] | outcome [16] | outcome [17] | Potency [18]

Nc1ncnc2c1ncn2[C@@H]1CCCO1
inactive: activity change, negative = inhibition [1] 2.44% [at 38 µM] | Potency [2] | activity change, negative = inhibition [3] -4.45% [at 38 µM] | activity, negative = inhibition [4] -7.91% [at 38 µM] | Potency [5] > 46 µM | Potency [6] > 46 µM | Potency [7] | Potency [8] | outcome [9] | Potency [19] | outcome [13] | Potency [14] | outcome [16] | outcome [17] | Potency [18]

NCC[C@H]1CCC[C@H](CCN)N1
inactive: activity change, negative = inhibition [1] 2.44% [at 38 µM] | Potency [2] | activity change, negative = inhibition [3] 2.27% [at 38 µM] | activity, negative = inhibition [4] -5.59% [at 38 µM] | Potency [5] > 46 µM | Potency [6] > 46 µM | Potency [7] | Potency [8] | outcome [9] | Potency [20] | outcome [13] | Potency [14] | outcome [15] | outcome [16] | outcome [17] | Potency [18]

O=C(O)CCCC[C@H]1CCSS1
inactive: activity change, negative = inhibition [1] -4.68% [at 38 µM] | Potency [2] | activity change, negative = inhibition [3] -1.58% [at 38 µM] | activity, negative = inhibition [4] -7.28% [at 38 µM] | Potency [5] > 46 µM | Potency [6] > 46 µM | Potency [7] | Potency [8] | outcome [9] | Potency [19] | Potency [20] | outcome [15] | outcome [16] | outcome [17]

— PubChem BioAssay (NCATS)
